PubChem BioAssay AID1159580 (chemical genetic matrix, 2015)
Hit rate of the full screen: of about 5,500 compounds, about 2,000 (36%) were called active. Roughly 18% stayed inconclusive and do not appear here. Cut-off read from the data, not from the text of the source: active = normalized growth mostly below about 0.91 (no sharp cut-off); inconclusive = no clear call, values can overlap the other calls; inactive = mostly above about 0.92. The list shows a part of the results.

Test: chemical genetic growth profiling, strain panel (AID 1159580);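 note: tested at 20 µM; growth read once vehicle control cultures reached saturation at 30 °C; 1 = growth at the plate median or of vehicle wells; lower values mean less growth of the strain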
Settings: S. cerevisiae deletion strains, growth OD

Measured: normalized growth

NCCc1c[nH]c2ccc(O)cc12
inactive: locus YAL013W, strain DEP1, stronger effect = lower value 1.02 | locus YAL040C, strain CLN3, stronger effect = lower value 0.969 | locus YCL061C, strain MRC1 (second series), stronger effect = lower value 1.01 | locus YDR363W, strain ESC2, stronger effect = lower value 1.01 | locus YER002W, strain NOP16, stronger effect = lower value 1.01 | locus YHR030C, strain SLT2, stronger effect = lower value 1.02 | locus YHR079C, strain IRE1, stronger effect = lower value 1.02 | locus YJL095W, strain BCK1, stronger effect = lower value 1.01 | locus YJR066W, strain TOR1, stronger effect = lower value 0.942 | locus YLR113W, strain HOG1, stronger effect = lower value 0.991 | locus YMR307W, strain GAS1, stronger effect = lower value 1.03 | locus YNL175C, strain NOP13, stronger effect = lower value 1.01 | locus YNL183C, strain NPR1, stronger effect = lower value 0.949 | locus YNL197C, strain WHI3, stronger effect = lower value 1 | locus YNL224C, strain SQS1, stronger effect = lower value 1.01 | locus YOR083W, strain WHI5 (second series), stronger effect = lower value 1.04 | locus YOR231W, strain MKK1, stronger effect = lower value 1.02 | locus YPL256C, strain CLN2, stronger effect = lower value 1.01
